Source: PubChem BioAssay (Tox21)
The source made the active and inactive calls. Calls follow the shape of the dose curve; as a rule, active = well fitted curve in the direction sought with a large enough effect in the repeat runs; inconclusive = weak or mixed curves; inactive = flat fitted curve, though single readings scatter.

Assay: qHTS assay to test for compound auto fluorescence at 590 nm (red) in HepG2 cells (AID 720674)
Conditions: HepG2 autofluorescence, red 540/590 nm, 1 h; series mostly up to 91.3 µM
Procedure, shortened: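 Seeding: 2,000 HepG2 cells/well, MEM/10% FBS, overnight 37 C. Dosing: compound vs DMSO. Incubation: 1 hr, 37 C, 5% CO2. Read: fluorescence 540 ex/590 em, Rose Bengal sodium as red reference.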
With `O=C(O)CCl` the outcome was “inactive”. For `Nc1ccc(Cl)cc1`, the outcome was “inactive”. In the case of `CN(C)[C@@H]1C(=O)C(C(N)=O)=C(O)[C@@]2(O)C(=O)C3=C(O)c4c(O)cccc4[C@@](C)(O)[C@H]3[C@H](O)[C@@H]12`, the outcome is reported as “inactive”. With `CC(Cl)(Cl)C(=O)O` the outcome was “inactive”. In the case of `COP(=O)(OC)OC=C(Cl)Cl`, the outcome is reported as “inactive”. In the case of `O=S(=O)(O)O`, the outcome is reported as “inactive”. For `CCCCCCCCn1cc[n+](C)c1`, the outcome was “inactive”. For `CCC[N+]1(C)CCCCC1`, the outcome was “inactive”. With `C=CCOC(Cn1ccnc1)c1ccc(Cl)cc1Cl` (stereo unspecified) the outcome was “inactive”. In the case of `COc1ccccc1N`, the outcome is reported as “inactive”.

Assay: qHTS assay to test for compound auto fluorescence at 535 nm (green) in HepG2 cells (AID 720675)
Conditions: green autofluorescence 485/535 nm, 1 h; series mostly up to 91.3 µM
With `Oc1cccc2cccnc12` the outcome was “inactive”. With `O=C(O)CCl` the outcome was “inactive”. In the case of `Cc1cc(Cl)ccc1N`, the outcome is reported as “inactive”. With `O=c1nc(O)n(Cl)c(=O)n1Cl` the outcome was “inactive”. For `Nc1ccc(Cl)cc1`, the outcome was “inactive”. For `O=[N+]([O-])O`, the outcome was “inactive”. In the case of `CCCCn1cc[n+](C)c1C`, the outcome is reported as “inactive”. For `CCC[N+]1(C)CCCC1`, the outcome was “inactive”. With `CCCCCCCCCCn1cc[n+](C)c1` the outcome was “inactive”. For `CCCCCCCCCCCCn1cc[n+](C)c1`, the outcome was “inactive”. For `CN(C)[C@@H]1C(=O)C(C(N)=O)=C(O)[C@@]2(O)C(=O)C3=C(O)c4c(O)cccc4[C@@](C)(O)[C@H]3[C@H](O)[C@@H]12`, the outcome was “inactive”. For `O=c1[nH]c(=O)n(Cl)c(=O)n1Cl`, the outcome was “inactive”. With `CC(Cl)(Cl)C(=O)O` the outcome was “inactive”. With `C[N+](C)(C)Cc1ccccc1` the outcome was “inactive”. With `COP(=O)(OC)OC=C(Cl)Cl` the outcome was “inactive”. In the case of `CCCC[n+]1ccc(C)cc1`, the outcome is reported as “inactive”. In the case of `CCCCCC[n+]1ccccc1`, the outcome is reported as “inactive”. In the case of `CC(=O)O`, the outcome is reported as “inactive”. In the case of `CCn1cc[n+](C)c1C`, the outcome is reported as “inactive”. In the case of `CCCCn1cc[n+](C)c1`, the outcome is reported as “inactive”. With `O=S(=O)(O)O` the outcome was “inactive”. With `CCCCCCCCn1cc[n+](C)c1` the outcome was “inactive”. For `CCCn1cc[n+](C)c1`, the outcome was “inactive”. For `CC[N+](CC)(CC)CC`, the outcome was “inactive”. For `CCCC[n+]1ccccc1`, the outcome was “inactive”. In the case of `CCC[N+]1(C)CCCCC1`, the outcome is reported as “inactive”. In the case of `CCCCCCCCCCCC(=O)O`, the outcome is reported as “inactive”. For `C=CCOC(Cn1ccnc1)c1ccc(Cl)cc1Cl` (stereo unspecified), the outcome was “inactive”. In the case of `CCCCCCCCCCCCOS(=O)(=O)O`, the outcome is reported as “inactive”. For `COc1ccccc1N`, the outcome was “inactive”. With `CCCCCCCCCCCCCC[P+](CCCCCC)(CCCCCC)CCCCCC` the outcome was “inactive”. In the case of `CCCC[N+]1(C)CCCCC1`, the outcome is reported as “inactive”.

Assay: qHTS assay to test for compound auto fluorescence at 460 nm (blue) in HEK293 cells (AID 720678)
Conditions: blue autofluorescence 405/460 nm; series mostly up to 91.3 µM
Procedure, shortened: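 Blue read-out at excitation 405 nm and emission 460 nm follows overnight compound exposure of HEK293 cells at 37C in 5% CO2. Activity is given as auto fluorescence equivalency to triamterene.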
For `Oc1cccc2cccnc12`, the outcome was “inactive”. In the case of `O=C(O)CCl`, the outcome is reported as “inactive”. In the case of `Cc1cc(Cl)ccc1N`, the outcome is reported as “inactive”. With `O=c1nc(O)n(Cl)c(=O)n1Cl` the outcome was “inactive”. With `Nc1ccc(Cl)cc1` the outcome was “inactive”. For `O=[N+]([O-])O`, the outcome was “inactive”. With `CCCCn1cc[n+](C)c1C` the outcome was “inactive”. With `CCC[N+]1(C)CCCC1` the outcome was “inactive”. In the case of `CCCCCCCCCCn1cc[n+](C)c1`, the outcome is reported as “inactive”. In the case of `CCCCCCCCCCCCn1cc[n+](C)c1`, the outcome is reported as “inactive”. With `CN(C)[C@@H]1C(=O)C(C(N)=O)=C(O)[C@@]2(O)C(=O)C3=C(O)c4c(O)cccc4[C@@](C)(O)[C@H]3[C@H](O)[C@@H]12` the outcome was “inactive”. In the case of `O=c1[nH]c(=O)n(Cl)c(=O)n1Cl`, the outcome is reported as “inactive”. For `CC(Cl)(Cl)C(=O)O`, the outcome was “inactive”. With `C[N+](C)(C)Cc1ccccc1` the outcome was “inactive”. With `COP(=O)(OC)OC=C(Cl)Cl` the outcome was “inactive”. For `CCCC[n+]1ccc(C)cc1`, the outcome was “inactive”. For `CCCCCC[n+]1ccccc1`, the outcome was “inactive”. With `CC(=O)O` the outcome was “inactive”. For `CCn1cc[n+](C)c1C`, the outcome was “inactive”. With `CCCCn1cc[n+](C)c1` the outcome was “inactive”. With `O=S(=O)(O)O` the outcome was “inactive”. In the case of `CCCCCCCCn1cc[n+](C)c1`, the outcome is reported as “inactive”. With `CCCn1cc[n+](C)c1` the outcome was “inactive”. With `CC[N+](CC)(CC)CC` the outcome was “inactive”. For `CCCC[n+]1ccccc1`, the outcome was “inactive”. For `CCC[N+]1(C)CCCCC1`, the outcome was “inactive”. For `CCCCCCCCCCCC(=O)O`, the outcome was “inactive”. For `C=CCOC(Cn1ccnc1)c1ccc(Cl)cc1Cl` (stereo unspecified), the outcome was “inactive”. For `CCCCCCCCCCCCOS(=O)(=O)O`, the outcome was “inactive”. For `COc1ccccc1N`, the outcome was “inactive”. With `CCCCCCCCCCCCCC[P+](CCCCCC)(CCCCCC)CCCCCC` the outcome was “inactive”. For `CCCC[N+]1(C)CCCCC1`, the outcome was “inactive”.

Assay: qHTS assay to test for compound auto fluorescence at 590 nm (red) in HEK293 cells (AID 720679)
Conditions: red autofluorescence 540/590 nm; series mostly up to 91.3 µM
Procedure, shortened: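 Red channel, Ex/Em 540/590nm; signal expressed as equivalency to Rose Bengal sodium. HEK293, 2,000 cells/well, 10% dialyzed FBS; 23 nL compound pinned after 4-5 hr attachment; overnight 37C/5% CO2 before reading.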
For `Oc1cccc2cccnc12`, the outcome was “inactive”. With `O=C(O)CCl` the outcome was “inactive”. With `Cc1cc(Cl)ccc1N` the outcome was “inactive”. With `O=c1nc(O)n(Cl)c(=O)n1Cl` the outcome was “inactive”. With `Nc1ccc(Cl)cc1` the outcome was “inactive”. With `O=[N+]([O-])O` the outcome was “inactive”. In the case of `CCCCn1cc[n+](C)c1C`, the outcome is reported as “inactive”. In the case of `CCC[N+]1(C)CCCC1`, the outcome is reported as “inactive”. With `CCCCCCCCCCn1cc[n+](C)c1` the outcome was “inactive”. With `CCCCCCCCCCCCn1cc[n+](C)c1` the outcome was “inactive”. With `CN(C)[C@@H]1C(=O)C(C(N)=O)=C(O)[C@@]2(O)C(=O)C3=C(O)c4c(O)cccc4[C@@](C)(O)[C@H]3[C@H](O)[C@@H]12` the outcome was “inactive”. With `O=c1[nH]c(=O)n(Cl)c(=O)n1Cl` the outcome was “inactive”. For `CC(Cl)(Cl)C(=O)O`, the outcome was “inactive”. In the case of `C[N+](C)(C)Cc1ccccc1`, the outcome is reported as “inactive”. With `COP(=O)(OC)OC=C(Cl)Cl` the outcome was “inactive”. For `CCCC[n+]1ccc(C)cc1`, the outcome was “inactive”. With `CCCCCC[n+]1ccccc1` the outcome was “inactive”. With `CC(=O)O` the outcome was “inactive”. With `CCn1cc[n+](C)c1C` the outcome was “inactive”. With `CCCCn1cc[n+](C)c1` the outcome was “inactive”. For `O=S(=O)(O)O`, the outcome was “inactive”. In the case of `CCCCCCCCn1cc[n+](C)c1`, the outcome is reported as “inactive”. In the case of `CCCn1cc[n+](C)c1`, the outcome is reported as “inactive”. With `CC[N+](CC)(CC)CC` the outcome was “inactive”. In the case of `CCCC[n+]1ccccc1`, the outcome is reported as “inactive”. For `CCC[N+]1(C)CCCCC1`, the outcome was “inactive”. In the case of `CCCCCCCCCCCC(=O)O`, the outcome is reported as “inactive”. For `C=CCOC(Cn1ccnc1)c1ccc(Cl)cc1Cl` (stereo unspecified), the outcome was “inactive”. With `CCCCCCCCCCCCOS(=O)(=O)O` the outcome was “inactive”. With `COc1ccccc1N` the outcome was “inactive”. For `CCCCCCCCCCCCCC[P+](CCCCCC)(CCCCCC)CCCCCC`, the outcome was “inactive”. For `CCCC[N+]1(C)CCCCC1`, the outcome was “inactive”.
